Measured values: PubChem BioAssay AID504832 (National Center for Advancing Translational Sciences (NCATS), 2011)
“And” between values parts separate entries of the source, which are not always exact repeats. Equal entries are not always repeated. Screen size: about 310,000 compounds; about 18,000 (5.8%) were called active. Not shown: some 22% with an inconclusive outcome. The call rests on the fitted dose curve; in most records, active means well fitted inhibition curve with a large enough effect; inconclusive means small, poorly fitted or top-dose-only effect, or another doubt; inactive means no such curve, though single readings can be large or run the other way. This excerpt belongs to a sample that is enriched for actives. A structure can be active in one record and inactive in another.

assay: Primary qHTS for delayed death inhibitors of the malarial parasite plastid, 48 hour incubation; conditions: P. falciparum luciferase growth in erythrocytes; series mostly up to 28.7 µM; activity change, negative = inhibition: at the top concentration
Outline: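 Erythrocytes infected with P. falciparum carrying an integrated firefly luciferase reporter (2% hematocrit, 0.1% parasitemia final) were exposed to compounds in RPMI 1640 with 0.5% Albumax at 37 C, 5% CO2. Growth inhibition was scored as reduced luminescence.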
On the % scale 0 is the no-effect control and ±100 the full control effect; potency means the concentration at half of the fitted maximal effect.

**Q.** For `O=C(CCN1C(=O)C2C3CCC(C3)C2C1=O)Nc1ccc(Cl)cc1Cl` (stereo not drawn), which “activity change, negative = inhibition” value is on record?
**A.** 4.37% (inactive)

**Q.** Which “activity change, negative = inhibition” value does the source give for `O=C(COc1ccc2c3c(c(=O)oc2c1)CCCC3)NCC(O)c1ccccc1` (stereo not drawn) here?
**A.** 0.369% (inactive)

**Q.** Which “activity change, negative = inhibition” value does the source give for `O=C(Nc1ccc(Cl)cc1)Nc1ccc(Oc2cccnc2)nc1` here?
**A.** 61.4% (inactive)

**Q.** With `Cc1cc(C)n(-c2nnc(N3CCN(c4ccccc4)CC3)nn2)n1` as the compound, how does the Potency read?
**A.** 0.329 µM (active)

**Q.** With `CC(=O)N(CC(O)CO)c1c(I)c(C(=O)NCC(O)CO)c(I)c(C(=O)NCC(O)CO)c1I` (stereo not drawn) as the compound, how does the Potency read?
**A.** inactive and 15.1 µM (active)

**Q.** For `COc1cc2c(cc1NC(=O)COC(=O)/C=C/c1ccccc1)oc1ccccc12`, which “activity change, negative = inhibition” value is on record?
**A.** 19.8% (inactive)

**Q.** Which “activity change, negative = inhibition” value does the source give for `Cc1ccc(NC(=O)CC(=O)Nc2ccc(C)cc2)cc1` here?
**A.** 3.91% (inactive)

**Q.** With `O=C(COC(=O)c1ccc(F)cc1)Nc1nc2ccc([N+](=O)[O-])cc2s1` as the compound, how does the “activity change, negative = inhibition” value read?
**A.** -18.4% (inactive)

**Q.** Which Potency does the source give for `Clc1ccc(C(Cn2ccnc2)OCc2ccsc2Cl)c(Cl)c1` (stereo not drawn) here?
**A.** 4.26 µM (active)

**Q.** Which “activity change, negative = inhibition” value does the source give for `CCOC(=O)CC1COCCN1C(=O)c1cc(COc2ccc(F)c(F)c2)on1` (stereo not drawn) here?
**A.** -0.834% (inactive)

**Q.** For `CCOC(=O)C1=C(c2ccccc2)NC(=O)NC1c1cc(OC)c(OC)cc1OC` (stereo not drawn), which “activity change, negative = inhibition” value is on record?
**A.** 4.34% (inactive)

**Q.** Which “activity change, negative = inhibition” value does the source give for `Cc1cc(NC(=O)CSc2nc3cc(Cl)ccc3c(=O)n2Cc2ccco2)no1` here?
**A.** 13% (inactive)

**Q.** With `COc1ccc(Cc2nnc(NC(=O)c3ccc(OC)cc3OC)s2)cc1` as the compound, how does the Potency read?
**A.** 1.65 µM (active)

**Q.** Which “activity change, negative = inhibition” value does the source give for `CCc1nnc(NS(=O)(=O)c2ccc(N=Cc3c(C)[nH]n(-c4ccc(C)cc4)c3=O)cc2)s1` here?
**A.** 1.12% (inactive)

**Q.** Which “activity change, negative = inhibition” value does the source give for `C/C(N)=C(/C#N)C(=O)COC(=O)C1=NN(c2ccccc2)C(=O)CC1` here?
**A.** 27.2% (inactive)

**Q.** For `CCCCn1c(N)c(N(CCC(C)C)C(=O)COC(=O)c2cccnc2OCC)c(=O)[nH]c1=O`, which “activity change, negative = inhibition” value is on record?
**A.** 4.51% (inactive)

**Q.** For `COCCNC(=O)CN(Cc1ccco1)C(=O)CCC(=O)Nc1nccs1`, which “activity change, negative = inhibition” value is on record?
**A.** 3.14% (inactive)

**Q.** With `O=C(O)c1ccc(Cn2c(=S)[nH]c3cc(Cl)ccc3c2=O)cc1` as the compound, how does the “activity change, negative = inhibition” value read?
**A.** 12.3% (inactive)

**Q.** For `C[n+]1ccc(/C=C/c2c[nH]c3ccccc23)cc1`, which Potency is on record?
**A.** 0.738 µM (active)

**Q.** For `CN(C)S(=O)(=O)c1ccc(C(=O)NCC2(N3CCOCC3)CCCCC2)cc1`, which “activity change, negative = inhibition” value is on record?
**A.** -19.4% (inactive)

**Q.** For `C=CC[n+]1c(-c2ccc(C)cc2)csc1NNC(=O)Nc1ccccc1`, which Potency is on record?
**A.** 11.7 µM (active)

**Q.** With `CC(Sc1nn(-c2ccc(Cl)cc2)c(=S)s1)C(=O)NCC1CCCO1` (stereo not drawn) as the compound, how does the “activity change, negative = inhibition” value read?
**A.** 18.6% (inactive)

**Q.** For `CC(C)N(Cc1nnc(-c2ccccc2Br)o1)C(=O)c1cc(Cl)nc2ccccc12`, which Potency is on record?
**A.** 9.28 µM (active)

**Q.** For `O=C(COC(=O)CNC(=O)C1CCCCC1)NCc1ccccc1`, which “activity change, negative = inhibition” value is on record?
**A.** 23.9% (inactive)

**Q.** For `CCc1ccccc1OCC(=O)Nc1ccc2c(c1)OCCO2`, which “activity change, negative = inhibition” value is on record?
**A.** 101% (inactive)

**Q.** With `CCOc1ccc(-c2cc(C)[n+](CCN(CC)CC)c(-c3ccc(OCC)cc3)c2)cc1` as the compound, how does the Potency read?
**A.** 0.329 µM (active)

**Q.** With `CC(C)(C)N(Cc1ccccc1)C(=O)c1ccncc1` as the compound, how does the “activity change, negative = inhibition” value read?
**A.** 11.2% (inactive)

**Q.** For `COc1ccccc1-n1c(C)nc2cc(C(=O)NCc3ccc4c(c3)OCO4)ccc21`, which “activity change, negative = inhibition” value is on record?
**A.** 14.5% (inactive)

**Q.** Which “activity change, negative = inhibition” value does the source give for `O=C(c1ccccc1F)N(Cc1ccccc1)Cc1ccccc1` here?
**A.** -15% (inactive)

**Q.** For `COc1ccc(S(=O)(=O)NCc2ccc(C(=O)N3CCC4(CC3)OCCO4)cc2)cc1`, which “activity change, negative = inhibition” value is on record?
**A.** 1.88% (inactive)

**Q.** Which Potency does the source give for `COc1cc2c(cc1OC)CN(C(=O)c1ccc(S(=O)(=O)N3CCCCCC3)cc1)CC2` here?
**A.** 6.57 µM (active)

**Q.** Which “activity change, negative = inhibition” value does the source give for `Cc1ccc(C23CC4CC(CC(C(=O)NCC(=O)O)(C4)C2)C3)cc1` here?
**A.** 18.8% (inactive)

**Q.** For `Cc1ccc(S(=O)(=O)NC(=O)c2cccc(C)c2)cc1`, which “activity change, negative = inhibition” value is on record?
**A.** 9.68% (inactive)

**Q.** With `CCOc1cc(/C=N/NC(=O)CN2CCCCC2)ccc1O` as the compound, how does the “activity change, negative = inhibition” value read?
**A.** 37.9% (inactive)

**Q.** For `Cc1cc(C)cc(NS(=O)(=O)Cc2ccccc2)c1`, which “activity change, negative = inhibition” value is on record?
**A.** 11.7% (inactive)

**Q.** Which “activity change, negative = inhibition” value does the source give for `C/C(=N\NC(=O)Cc1ccc(Br)cc1)c1cccnc1` here?
**A.** 3.03% (inactive)

**Q.** For `Cc1nn(-c2ccccc2)c(C)c1NC(=O)CCl`, which Potency is on record?
**A.** 4.65 µM (active)

**Q.** With `COc1ccccc1N(C)S(=O)(=O)c1ccc(Cl)c(C(=O)N2CCC(C(N)=O)CC2)c1` as the compound, how does the “activity change, negative = inhibition” value read?
**A.** -11.5% (inactive)

**Q.** With `CCOC(=O)c1cccc(NC(=O)C2CCN(c3ncnc4c3nc3n4CCCCC3)CC2)c1` as the compound, how does the “activity change, negative = inhibition” value read?
**A.** -24.5% (inactive)

**Q.** For `CCN(CC(=O)Nc1ccc(NC(C)=O)cc1)C(=O)C1CC(=O)N(Cc2ccc(C)cc2)C1` (stereo not drawn), which “activity change, negative = inhibition” value is on record?
**A.** 3.06% (inactive)

**Q.** For `COc1cc(C(=O)Nc2oc(-c3ccccc3)c(-c3ccccc3)c2C#N)cc(OC)c1OC`, which “activity change, negative = inhibition” value is on record?
**A.** 15.7% (inactive)

**Q.** With `COc1ccc(CNC(=O)COC(=O)c2c(C)nn(-c3ccccc3)c2C)cc1OC` as the compound, how does the “activity change, negative = inhibition” value read?
**A.** -4.91% (inactive)

**Q.** For `CC(=O)Nc1ccc(NC(=O)CSc2nnc(C3CC3)n2-c2ccccc2)cc1`, which “activity change, negative = inhibition” value is on record?
**A.** -3.28% (inactive)

**Q.** With `O=C(Cc1ccc2c(c1)CCCC2)Nc1ccccc1Cl` as the compound, how does the Potency read?
**A.** 11.7 µM (active)

**Q.** With `O=C(O)CN1CCN(C(c2ccccc2)c2ccccc2)CC1` as the compound, how does the “activity change, negative = inhibition” value read?
**A.** -9.74% (inactive)

**Q.** Which “activity change, negative = inhibition” value does the source give for `COc1ccccc1/C=N/N1CCN(Cc2ccccc2Cl)CC1` here?
**A.** -0.519% (inactive)

**Q.** With `CCN(CC)CCNC(=O)c1ccc(NC(=O)c2cc(-c3ccncc3)nc3ccccc23)cc1` as the compound, how does the Potency read?
**A.** 0.828 µM (active)

**Q.** For `CN1CCN(/N=C/c2c[nH]c3ccccc23)CC1`, which “activity change, negative = inhibition” value is on record?
**A.** 60.3% (inactive)

**Q.** With `Cn1nnnc1SCC(=O)Nc1nc2ccccc2s1` as the compound, how does the “activity change, negative = inhibition” value read?
**A.** 43.6% (inactive)

**Q.** Which “activity change, negative = inhibition” value does the source give for `O=C(O)c1cc(S(=O)(=O)N(Cc2ccccc2)c2ccccc2)ccc1Cl` here?
**A.** 0.616% (inactive)

**Q.** For `CCOc1ccccc1OCC(=O)Nc1ccccc1C(=O)NC1CC1`, which “activity change, negative = inhibition” value is on record?
**A.** 35.1% (inactive)

**Q.** With `CC1(C)Cc2cccc(OCC(=O)NCc3ccccc3)c2O1` as the compound, how does the “activity change, negative = inhibition” value read?
**A.** 4.57% (inactive)

**Q.** With `Cc1cccnc1CCNC(=O)C1CCC(=O)N(Cc2cccc(F)c2)C1` (stereo not drawn) as the compound, how does the “activity change, negative = inhibition” value read?
**A.** 7.78% (inactive)
